Bioassay records (PubChem BioAssay)
TLR4-MyD88 BLA = inhibitors of human TLR4-MyD88 binding; AID 861; HeLa CL3-4 TLR4/MyD88 BLA complementation, FRET ratio; inhibition, % at 8.4 µM; 0.18% of 200,000 active; O00206+Q99836; in the data active means inhibition above about 25%;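 further: 0% = vehicle and 100% = reference inhibitor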
NOD2-RIPK2 inh = NOD2-RIPK2 protein interaction inhibition; CHO BLA complementation NOD2-RIPK2, CCF4 ratio; O43353; 0.38% of 360,000 active; inhibition, % at 4.98 µM; in the data active means inhibition above about 21%;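 further: 0% = vehicle only and 100% = reference blocker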
ABHD5-PLIN5 inh = blocks binding of human ABHD5 to perilipin-5; Split G. princeps luciferase complementation, luminescence, 4 h; Q00G26+Q8WTS1; inhibition, % at 4 µM; 0.78% of 360,000 active; AID 602281;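 active means inhibition above the mean inhibition across every tested compound plus 3 SD, cut at about 22% in these data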;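 further: 0% = DMSO only wells and the 100% control is not disclosed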
HTR2A ag = agonists of mouse serotonin 5-HT2A receptor (HTR2A); P35363; CHO-K1 mHTR2A beta-arrestin complementation, luminescence; percent of 30 µM serotonin response; activation, % at 7.6 µM; 0.66% of 360,000 active; AID 624169;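 active means activation above a run cutoff, the mean activation of all tested compounds plus 3 SD, cut at about 14% in these data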;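 further: 0% = plate median of compound wells and 100% = 30 µM serotonin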
Target sequence (P35363 whole entry, looked up): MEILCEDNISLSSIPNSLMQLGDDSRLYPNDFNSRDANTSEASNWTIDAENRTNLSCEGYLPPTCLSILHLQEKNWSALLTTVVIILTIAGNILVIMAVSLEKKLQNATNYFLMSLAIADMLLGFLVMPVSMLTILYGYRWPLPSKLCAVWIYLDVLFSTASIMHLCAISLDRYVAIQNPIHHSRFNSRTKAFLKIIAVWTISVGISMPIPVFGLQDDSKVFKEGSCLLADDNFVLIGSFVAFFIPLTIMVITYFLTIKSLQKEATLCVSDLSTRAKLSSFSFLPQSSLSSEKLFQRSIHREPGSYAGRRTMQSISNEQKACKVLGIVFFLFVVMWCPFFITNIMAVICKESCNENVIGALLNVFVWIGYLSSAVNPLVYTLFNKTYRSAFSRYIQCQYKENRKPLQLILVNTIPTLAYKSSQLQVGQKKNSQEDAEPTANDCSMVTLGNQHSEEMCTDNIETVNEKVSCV
CRFBP-R2 block = antagonists of CRF-binding protein/CRF-R2 receptor complex. 0.59% of 350,000 active. inhibition, % at 11.8 µM. HEK293 CRF-R2/CRF-BP, CRF-induced calcium fluorescence;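 active means inhibition of the ligand-induced calcium signal above about 50% at the single tested concentration, limit read from the data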
TLR9-MyD88 block = inhibitors of human TLR9-MyD88 binding; AID 504734; 0.21% of 340,000 active; CHO BLA complementation TLR9-MyD88, CCF4 FRET ratio; Q9NR96+Q99836; inhibition, % at 4.98 µM;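 active means inhibition above the mean over all tested compounds plus 3 SD, cut at about 21% in these data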;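 further: 0% = DMSO only wells and 100% = clavulanate BLA inhibitor control wells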
Starred values were filed as active, the others as inactive; nt = no result shown. Shown are actives, neighbours in structure and some others; about 2.4% of the full set was active somewhere.

SMILES | TLR4-MyD88 BLA | NOD2-RIPK2 inh | ABHD5-PLIN5 inh | HTR2A ag | CRFBP-R2 block | TLR9-MyD88 block
Cc1cc(NC(=O)Cn2nc(C(=O)O)c3ccccc3c2=O)ccc1Br | nt | -8 | 0 | -2 | -1 | -1
O=c1[nH]c(=O)n(-c2ccc(F)cc2)c2c1C(C(F)(F)F)(C(F)(F)F)N=C(c1ccc(F)cc1)N2 | -7 | -8 | 0 | 4 | 67* | -6
COc1ccc(C2=NN(C(=O)c3ccco3)C(c3cccs3)C2)cc1OC (stereo not drawn) | nt | 1 | -6 | 8 | 4 | -6
Cc1cn([C@H]2C[C@H](O)[C@@H](CNS(=O)(=O)N3CCCC3)O2)c(=O)[nH]c1=O | nt | -3 | -4 | 0 | 22 | -1
CN1CCN(CC(=O)Nc2cc(N(C)C)nc3ccccc23)CC1 | 13 | -7 | -6 | -1 | 58* | 5
CCOC(=O)[C@]12CCCC=C1N(Cc1cccc3ccccc13)C(=O)[C@H](CC(=O)N1CCCC1)C2 | nt | 4 | 3 | 4 | nt | nt
CCNC(=O)C1CCCN(C(=O)c2cc(C)oc2C)CC1 (stereo not drawn) | nt | -5 | -5 | 0 | nt | nt
CC(=O)Nc1ccc2nc3ccccc3nc2c1 | nt | 16 | -8 | -4 | 84* | 1
Nc1cccc(N2C(=O)c3cccc4c(N)ccc(c34)C2=O)c1 | nt | 5 | 4 | 9 | -120 | 7
COc1ccc(OC)c(C2C(C(=O)c3ccc(C)o3)=C(O)C(=O)N2CCN2CCOCC2)c1 (stereo not drawn) | nt | -8 | 2 | 3 | 12 | 0
C#CCOCCOCCOCCNc1nc(N2CCN(C(=O)[C@H](CCCCN)n3cc([C@@H](N)CC(C)C)nn3)CC2)nc(N2CCN(C(=O)[C@H](Cc3cc4ccccc4[nH]3)n3cc([C@@H](N)Cc4ccc(O)cc4)nn3)CC2)n1 | -11 | 2 | 25* | -7 | 6 | 3
CN(Cc1cn(Cc2cccc(C(F)(F)F)c2)nn1)C1CN(Cc2cn(Cc3cccc(C(F)(F)F)c3)nn2)S(=O)(=O)C1 (stereo not drawn) | nt | -17 | -5 | 3 | nt | nt
C=C(C)COc1ccc(-c2[nH]ncc2Oc2ccccc2OC)c(O)c1 | -6 | 3 | 0 | 2 | 51* | 6
CCCCCCCCN1C(=O)[C@H](CC(=O)NCc2ccccc2)C[C@@]2(C(=O)OC)CCCCC=C12 | nt | -10 | 1 | 2 | nt | nt
O=C(NC(c1ccc(Cl)cc1)c1ccsc1)C1CCN(Cc2cccc(Cl)c2)CC1 (stereo not drawn) | nt | 1 | 0 | -7 | nt | nt
COc1ccc2[nH]c(=O)c(CN(C3CCCCC3)C(c3nnnn3Cc3ccco3)C(C)C)cc2c1 (stereo not drawn) | 0 | -5 | 46* | -1 | -55 | -6
O=C(CSc1nnc(CNc2ccc(F)cc2)n1Cc1ccco1)NC1CC1 | -2 | -7 | 22* | -1 | -1 | -5
COc1ccc(C2c3ccc4ccccc4c3Oc3ncn(CCCN(C)C)c(=N)c32)cc1 (stereo not drawn) | nt | 14 | 22* | -2 | -16 | 5
O=C(Cn1cccc1C(=O)c1ccccc1)NCc1ccccc1Cl | nt | -16 | 7 | 5 | 15 | -16
O=C1NC[C@@H](CCCCN2CCN(CC3CCCCC3)C(=O)C2=O)N(CCC2CCCCC2)C1=O | nt | -3 | 3 | 10 | nt | nt
O=C(COC(=O)c1ccc(Cl)nc1)Nc1cc(S(=O)(=O)N2CCOCC2)ccc1Cl | nt | 0 | 2 | 4 | -16 | 4
Cc1nn(Cc2ccc(Cl)cc2)c(C)c1NC(=O)c1ccc([N+](=O)[O-])cc1 | 5 | -1 | 3 | 3 | 56* | -10
Cc1ccccc1OCCNc1cc(N2CCN(CCO)CC2)ccc1[N+](=O)[O-] | 5 | -2 | 22* | -10 | -46 | -1
COc1ccc(Cl)cc1NC(=O)C/C(C)=N/NC(=O)c1ccccc1[N+](=O)[O-] | nt | -2 | -1 | 5 | -6 | 4
OCCN1CCN(C2Cc3cc(Cl)ccc3Sc3ccc(Cl)cc32)CC1 (stereo not drawn) (tested in a mixture with another compound) | -5 | -1 | 23* | -10 | -33 | 6
SMILES | TLR4-MyD88 BLA | NOD2-RIPK2 inh | ABHD5-PLIN5 inh | HTR2A ag | CRFBP-R2 block | TLR9-MyD88 block
Clc1cccc(Cc2c(-c3ccco3)nc3ccc(Br)cn23)c1 | nt | -1 | 49* | 2 | nt | nt
Cc1[nH]c(=O)c(C#N)c2c1CCCC2 | 2 | -12 | 1 | 0 | -8 | -17
Cc1oc2c(c1C(=O)c1ccccc1)C(=O)C(=O)c1ccccc1-2 | -5 | -2 | -14 | 9 | 5 | 2
O=C(CCc1ccccc1)N1CCN(c2ccccc2F)CC1 | -13 | -12 | 3 | -1 | 3 | -6
CN(Cc1ccccc1)C(=O)c1[nH]cnc1C(=O)N[C@@H](Cc1ccccc1)C(=O)OCc1ccccc1 | -21 | -1 | 8 | 23* | -3 | -7
C(=Cc1c[nH]c2ccccc12)c1nccc2ccccc12 | nt | 3 | -5 | -5 | -5 | 12
O=C1OC(c2ccc(Cl)cc2)/C(=C(/O)c2ccccc2)C1=O (stereo not drawn) | -3 | -3 | 23* | 4 | 9 | 16
COc1ccc(C2Nc3ccccc3C(=O)N2Cc2ccco2)cc1COc1ccccc1F (stereo not drawn) | -13 | -2 | 23* | -1 | 24 | 1
CCCC12CN(C(=O)c3ccc([N+](=O)[O-])cc3)CC(C)(CN(C(=O)c3ccc([N+](=O)[O-])cc3)C1)C2=O | nt | 0 | -5 | -7 | 126* | nt
COc1ccc(C(=O)/C=C/c2ccc3c(c2)OCCO3)cc1 | nt | -11 | 4 | 0 | 12 | 7
COc1cccc(NC(=O)COC(=O)c2ccccc2C(=O)N2CCN(c3ccccc3)CC2)c1 | -2 | 0 | 4 | 2 | 69* | -2
COc1ccc(-c2cc(C(F)(F)F)n3ncc(C(=O)NCc4ccco4)c3n2)cc1 | 14 | 7 | 23* | 5 | 22 | -1
CCc1nc2ccc(C(=O)Nc3cccc(OC)c3)cn2c1N(C)Cc1ccc(OC)cc1 | nt | 0 | 1 | 0 | nt | nt
COc1ccc(C2=Nc3ccccc3N(C(=O)c3cccnc3)C2C(=O)NC(C)(C)C)cc1 (stereo not drawn) | nt | -11 | 0 | 4 | nt | nt
COc1cc(OC)c2c(-c3cccc(-c4ccc(CO)cc4)c3)cc(=O)oc2c1 | nt | 23* | 6 | 2 | -18 | 5
CCOc1cccc2c1OC(c1cc(OC)c(OC)c(OC)c1)N1N=C(c3ccc(C)o3)CC21 (stereo not drawn) | -22 | 3 | 25* | -3 | -2 | 3
CC(=O)N1c2ccc(S(=O)(=O)N(C)CC(=O)NC3CCCC3)cc2CC1C (stereo not drawn) | nt | -3 | 7 | 7 | 63* | 1
O=[N+]([O-])c1cc(/C=N/N/C(=N/c2ccccn2)c2ccccn2)ccc1O | -6 | -8 | -3 | 2 | 64* | 6
COCCNC(=O)C1(C)CCCN(C(=O)c2ccc(F)cc2Cl)C1 (stereo not drawn) | nt | -11 | 2 | -2 | nt | nt
O=C(N/N=C\c1c(O)ccc2ccccc12)c1ccc(O)cc1 | nt | 0 | 2 | -2 | -3 | -1
CCc1ccc(-c2cc(C)no2)cc1S(=O)(=O)Nc1cc(C)on1 | nt | 4 | 2 | 2 | 13 | -1
COC(=O)C1=CN(Cc2ccc(OC)cc2)C=C(C(=O)OC)C1c1cccs1 | -10 | -8 | 2 | -8 | 111* | -7
